Results: the supplement of paper PMC4466140

Target: ScBbc1
Experiment: SPOT peptide array binding signal intensity (averaged, normalized) (arbitrary units (background-subtracted, floor 0; scale differs between SH3 domains)); higher = stronger binding of the SH3 domain to the peptide
Method in brief: (§1)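 Detection of bound protein relied on anti-GST antibody, an HRP anti-mouse secondary and luminol, with imaging and quantification in Genespotter. The bound protein was GST-fused SH3 domains from four yeast species, incubated at 10 μg/ml overnight at 4°C in TBS-based blocking buffer on cellulose membranes carrying synthetic 15-mer peptides with cysteines replaced by serines. Binding signal is normalized, background-subtracted spot intensity averaged over replicates, in arbitrary units that differ between domains.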

Binder | SPOT peptide array binding signal intensity
QGYPRQPQRPQRYHP | 40.2

Target: ScBem1-D1
Experiment: as above
Method in brief: as §1

Binder | SPOT peptide array binding signal intensity
QGYPRQPQRPQRYHP | 2.5

Target: ScBzz1-D1
Experiment: as above
Method in brief: as §1

Binder | SPOT peptide array binding signal intensity
QGYPRQPQRPQRYHP | ≤ 0

Target: ScBzz1-D2
Experiment: as above
Method in brief: as §1

Binder | SPOT peptide array binding signal intensity
QGYPRQPQRPQRYHP | 11

Target: ScCyk3
Experiment: as above
Method in brief: as §1

Binder | SPOT peptide array binding signal intensity
QGYPRQPQRPQRYHP | ≤ 0

Target: ScFus1
Experiment: as above
Method in brief: as §1

Binder | SPOT peptide array binding signal intensity
QGYPRQPQRPQRYHP | ≤ 0

Target: ScHof1
Experiment: as above
Method in brief: as §1

Binder | SPOT peptide array binding signal intensity
QGYPRQPQRPQRYHP | 0.75

Target: ScHse1
Experiment: as above
Method in brief: as §1

Binder | SPOT peptide array binding signal intensity
QGYPRQPQRPQRYHP | ≤ 0

Target: ScLsb1
Experiment: as above
Method in brief: as §1

Binder | SPOT peptide array binding signal intensity
QGYPRQPQRPQRYHP | 9.5

Target: ScLsb2
Experiment: as above
Method in brief: as §1

Binder | SPOT peptide array binding signal intensity
QGYPRQPQRPQRYHP | ≤ 0

Target: ScLsb3
Experiment: as above
Method in brief: as §1

Binder | SPOT peptide array binding signal intensity
QGYPRQPQRPQRYHP | 1040

Target: ScLsb4
Experiment: as above
Method in brief: as §1

Binder | SPOT peptide array binding signal intensity
QGYPRQPQRPQRYHP | 25

Target: ScMyo3
Experiment: as above
Method in brief: as §1

Binder | SPOT peptide array binding signal intensity
QGYPRQPQRPQRYHP | ≤ 0

Target: ScMyo5
Experiment: as above
Method in brief: as §1

Binder | SPOT peptide array binding signal intensity
QGYPRQPQRPQRYHP | ≤ 0

Target: ScNbp2
Experiment: as above
Method in brief: as §1

Binder | SPOT peptide array binding signal intensity
QGYPRQPQRPQRYHP | 3.5

Target: ScPex13
Experiment: as above
Method in brief: as §1

Binder | SPOT peptide array binding signal intensity
QGYPRQPQRPQRYHP | 29.5

Target: ScRvs167
Experiment: as above
Method in brief: as §1

Binder | SPOT peptide array binding signal intensity
QGYPRQPQRPQRYHP | ≤ 0

Target: ScSho1
Experiment: as above
Method in brief: as §1

Binder | SPOT peptide array binding signal intensity
QGYPRQPQRPQRYHP | 16

Target: ScSla1-D1-D2
Experiment: as above
Method in brief: as §1

Binder | SPOT peptide array binding signal intensity
QGYPRQPQRPQRYHP | 12

Target: ScSla1-D3
Experiment: as above
Method in brief: as §1

Binder | SPOT peptide array binding signal intensity
QGYPRQPQRPQRYHP | ≤ 0

Target: SpAbp1-D1
Experiment: as above
Method in brief: as §1

Binder | SPOT peptide array binding signal intensity
QGYPRQPQRPQRYHP | ≤ 0

Target: SpBbc1
Experiment: as above
Method in brief: as §1

Binder | SPOT peptide array binding signal intensity
QGYPRQPQRPQRYHP | 3.5

Target: SpBzz1-D1
Experiment: as above
Method in brief: as §1

Binder | SPOT peptide array binding signal intensity
QGYPRQPQRPQRYHP | 226

Target: SpBzz1-D2
Experiment: as above
Method in brief: as §1

Binder | SPOT peptide array binding signal intensity
QGYPRQPQRPQRYHP | 0.5

Target: SpCyk3
Experiment: as above
Method in brief: as §1

Binder | SPOT peptide array binding signal intensity
QGYPRQPQRPQRYHP | ≤ 0

Target: SpHof1
Experiment: as above
Method in brief: as §1

Binder | SPOT peptide array binding signal intensity
QGYPRQPQRPQRYHP | 5

Target: SpHof1-2
Experiment: as above
Method in brief: as §1

Binder | SPOT peptide array binding signal intensity
QGYPRQPQRPQRYHP | ≤ 0

Target: SpHof1-3
Experiment: as above
Method in brief: as §1

Binder | SPOT peptide array binding signal intensity
QGYPRQPQRPQRYHP | 0.5

Target: SpHse1
Experiment: as above
Method in brief: as §1

Binder | SPOT peptide array binding signal intensity
QGYPRQPQRPQRYHP | 2

Target: SpLsb1
Experiment: as above
Method in brief: as §1

Binder | SPOT peptide array binding signal intensity
QGYPRQPQRPQRYHP | 4

Target: SpLsb4
Experiment: as above
Method in brief: as §1

Binder | SPOT peptide array binding signal intensity
QGYPRQPQRPQRYHP | 1230

Target: SpMyo1
Experiment: as above
Method in brief: as §1

Binder | SPOT peptide array binding signal intensity
QGYPRQPQRPQRYHP | ≤ 0

Target: SpNbp2
Experiment: as above
Method in brief: as §1

Binder | SPOT peptide array binding signal intensity
QGYPRQPQRPQRYHP | ≤ 0

Target: SpPex13
Experiment: as above
Method in brief: as §1

Binder | SPOT peptide array binding signal intensity
QGYPRQPQRPQRYHP | 1

Target: SpRvs167
Experiment: as above
Method in brief: as §1

Binder | SPOT peptide array binding signal intensity
QGYPRQPQRPQRYHP | 3

Target: SpSla1-D1-D2
Experiment: as above
Method in brief: as §1

Binder | SPOT peptide array binding signal intensity
QGYPRQPQRPQRYHP | ≤ 0

Target: SpSla1-D3
Experiment: as above
Method in brief: as §1

Binder | SPOT peptide array binding signal intensity
QGYPRQPQRPQRYHP | ≤ 0
